This passage reports outcome results from PubChem BioAssay (Tox21).

Calls of active or inactive are those of the source. Calls come from the whole dose curve; as a rule, active = well fitted curve in the direction sought with a large enough effect in the repeat runs; inconclusive = weak or mixed curves; inactive = flat fitted curve, though single readings scatter.

A short description of this assay: qHTS assay to test for compound auto fluorescence at 460 nm (blue) in HEK293 cell free culture (AID 720681). The note with it: cell-free medium, autofluorescence 405/460 nm (blue); series mostly up to 91.3 µM. An excerpt:
U.S. Tox21 Program National Center for Advancing Translational Sciences [NCATS] NIH Chemical Genomics Center [NCGC] U.S. Environmental Protection Agency [EPA] National Institutes of Environmental Health Sciences [NIEHS] National Toxicology Program [NTP] U.S. Food and Drug Administration [FDA] Tox21 Assay Overview: Compound auto fluorescence often interferes with screening of the compound library against various biological targets and signaling pathways. Some of these compounds may have fluorophoric properties. Such properties may interfere with the assay outputs resulting in false positives and/or negatives. To decrease such complications and ensure the compound activities are relevant in terms of biological response, the Tox21 10K compound library was screened for auto fluorescence. From the fluorophores used as reporter signals in our screening assays, the auto fluorescence equivalencies of compounds against three fluorophores have been evaluated: Triamterene, Fluorescein and Rose Bengal sodium for blue, green and red fluorescence, respectively. The fluorescence intensities were measured using Excitation/Emission wavelengths at 405/460nm, 485/535nm and 540/590nm for blue, green and red labels, respectively. This assay includes the blue fluorescence data.
Tox21 Assay Protocol Summary: 5 uL of culture medium (DMEM containing 10% FBS) per well was dispensed into black wall/clear bottom 1536-well plates using a Multidrop Combi Dispenser (ThermoFisher Scientific, Waltham, MA). After 23 nL compound or DMSO vehicle was transferred into assay plate by a pintool work station (Kalypsys, San Diego, CA), fluorescence intensities in the assay plates were measured by an Envision (PerkinElmer, Shelton, CT) plate reader using three labels for measuring blue, green and red fluorescence at […] 460, 535 and 590nm respectively.
(In qHTS, concentration-response curves come from the screen itself.)
As for `CC(C)(N)CO`, the result was inactive.
The result for `O=S1(=O)CC=CC1` reads “inactive”; that for `O=C(Oc1ccccc1)c1ccccc1`, “inactive”.
With `CCCCCC(N)=O` the entry was “inactive”; with `CCC(O)OCCCOC` (stereo not given), “inactive”; with `CCCCOC(=O)COc1ccc(Cl)cc1Cl`, “inactive”.
Consider `O=C(O)c1ccc(C(=O)O)cc1`, for which the call was inactive.
For the molecule `CCCCCCCC(=O)OC`, the molecule was classed as inactive.
With `CC(=O)CC(=O)Nc1ccccc1C` the entry was “inactive”; with `C[Si](O[Si](C)(C)C)O[Si](C)(C)C`, “inactive”.
For `COc1ccc(Cl)cc1C(=O)NCCc1ccc(S(=O)(=O)NC(=O)NC2CCCCC2)cc1`, the molecule was called inactive.
With `CN(C)CCC(c1ccccc1)c1ccccn1` (stereo not given) the entry was “inactive”; with `c1ccc2scnc2c1`, “inactive”; with `CCCCN(CCCC)CCCC`, “inactive”.
The result for `O=C(O)[C@H](O)[C@@H](O)[C@H](O)[C@H](O)CO` reads “inactive”; that for `C[C@H]1C[C@@H]2[C@H]([C@@H](O)C[C@@]3(C)[C@H]2CC[C@]3(O)C(=O)CO)[C@@]2(C)C=CC(=O)C=C12`, “inactive”; that for `CCc1cccc(C)c1N`, “inactive”.
With `ON=C1CCCCC1`, the molecule was classed as inactive.
With `COS(C)(=O)=O` the entry was “inactive”; with `CCCCCCCCCCCCS`, “inactive”; with `FC(F)(F)c1ccc(Cl)c(Cl)c1`, “inactive”.
The result for `NNc1nncc2ccccc12` reads “inactive”; that for `CC(=O)Nc1ccccc1`, “inactive”.
With `O=c1[nH]c(=O)n([C@H]2C[C@H](O)[C@@H](CO)O2)cc1Br` the entry was “inactive”.
Take `CC1=C(C)S(=O)(=O)CCS1(=O)=O`: the result was inactive.
The result for `Cc1cnc(C(=O)NCCc2ccc(S(=O)(=O)NC(=O)NC3CCCCC3)cc2)cn1` reads “inactive”; that for `COc1cc(Cc2cnc(N)nc2N)cc(OC)c1OC`, “inactive”.
`CC(C)CC(=O)CC(C)C`: the molecule was called inactive.
Consider `CCCCCC/C(C=O)=C\c1ccccc1`, for which the outcome was inactive.
With `CN(C)CCCN`, the molecule was called inactive.
With `O=C(O)c1cc(=O)c2c(OCC(O)COc3cccc4oc(C(=O)O)cc(=O)c34)cccc2o1`, the molecule was classed as inactive.
With `Cc1ccc(N(C)C)cc1` the entry was “inactive”.
With `CC(C)c1ccc(S(=O)(=O)O)cc1` the entry was “inactive”; with `C#CCN(C)Cc1ccccc1`, “inactive”.
The result for `C=C(C)C(=O)O[C@H]1C[C@@H]2CC[C@@]1(C)C2(C)C` reads “inactive”; that for `OCCOCCOCCO`, “inactive”; that for `Fc1ccc(Br)cc1`, “inactive”.
With `CCCCCCCCC/C=C/CC1CC(=O)OC1=O` (stereo not given), the molecule was called inactive.
The result for `O=C(O)c1ccc2c(c1)C(=O)OC2=O` reads “inactive”; that for `CC(=O)OCC(=O)[C@@]12N=C(C)O[C@@H]1C[C@H]1[C@@H]3CCC4=CC(=O)C=C[C@]4(C)[C@H]3[C@@H](O)C[C@@]12C`, “inactive”.
